Test results from the supplement of paper PMC6555819.

Key:
Assay in all cases: PBM binding z-score (relative to random genomic background probes); higher = stronger binding; sequences stand for … in GC…GCGATTGACAGCGTAGAATGAAGG
[1] = system: FXR:RXRa (NR concentration 270 nM, RXRa partner concentration 90 nM)
Summary of the method: (§1)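 Scanned fluorescence from custom Agilent 4×180K protein-binding microarrays was regression-normalized. Binding z-scores use random background probes as reference. Ligand-free nuclear receptor dimers were incubated on the arrays for 1 h and detected with antibodies against each partner (one per run).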

[2] = system: LXRa:RXRa (NR concentration 270 nM, RXRa partner concentration 90 nM)
Summary of the method: as §1

[3] = system: LXRa homodimer (NR concentration 270 nM)
Summary of the method: as §1

[4] = system: LXRb:RXRa (NR concentration 270 nM, RXRa partner concentration 90 nM)
Summary of the method: as §1

[5] = system: LXRb homodimer (NR concentration 270 nM)
Summary of the method: as §1

[6] = system: PPARa:RXRa (NR concentration 270 nM, RXRa partner concentration 90 nM)
Summary of the method: as §1

[7] = system: PPARg:RXRa (NR concentration 180 nM, RXRa partner concentration 90 nM)
Summary of the method: as §1

[8] = system: PPARg:RXRa 270nM:90nM, anti-RXR (NR concentration 270 nM, RXRa partner concentration 90 nM)
Summary of the method: as §1

[9] = system: PPARg:RXRa 30nM:10nM, anti-RXR (NR concentration 30 nM, RXRa partner concentration 10 nM)
Summary of the method: as §1

[10] = system: PPARg:RXRa 90nM:30nM, anti-RXR (NR concentration 90 nM, RXRa partner concentration 30 nM)
Summary of the method: as §1

Sequence | PBM binding z-score [1] | PBM binding z-score [2] | PBM binding z-score [3] | PBM binding z-score [4] | PBM binding z-score [5] | PBM binding z-score [6] | PBM binding z-score [7] | PBM binding z-score [8] | PBM binding z-score [9] | PBM binding z-score [10]
TAGCCTAAGTCATTCAGGGGCCAGTATAGAAAGC | 0.125 | -0.0745 | -0.319 | 0.338 | -0.276 | 0.0691 | 0.0111 | 0.16 | -0.308 | -0.241
AATACAGGGTCACTAGGCCTGAGTAGGTACGAAT | 6.29 | 4.71 | 0.651 | 3.72 | 0.544 | 5.53 | 6.71 | 5.29 | 2.26 | 4.42
TCTAGTTGGTCATAGGTCACACACTCGAAATGCG | 3.07 | 3.34 | 1.99 | 3.31 | 1.25 | 4.96 | 8.97 | 8.03 | 8.3 | 8.57
TCTGCTAGGTCAACGATGGACAGCTAATCTGCTA | 3.08 | 2.24 | -0.31 | 1.28 | -0.137 | 3.07 | 2.78 | 3.12 | 2.13 | 2.56
ACTAGCAAGCCAAGTTTGGGTCACTCAAACAAAG | -0.12 | -0.258 | -0.55 | 0.443 | -0.728 | 0.909 | -0.253 | 0.132 | -0.505 | -0.56
AATACAGGTTCACTAGGCCAGAGTAGGTACGAAT | 1.7 | 2.58 | 0.711 | 1.5 | 0.333 | 3.19 | 3.24 | 2.98 | 0.739 | 1.97
TCATATAGGTAATACGGGTGAAAGTCGGCATCTA | 0.703 | 0.697 | 0.104 | 0.839 | 0.196 | 1.79 | 1.31 | 2.56 | 3.81 | 3.07
AGAATGAGGTTATTAAGAGCAGGGAATTGCGGTC | 1.73 | 1.76 | 0.247 | 1.32 | 0.0744 | 2.77 | 1.58 | 1.87 | 0.503 | 1.45
CCCGAAAGGTCGTGCTCAGGTGAGTATACCAAAC | 5.73 | 4.05 | 0.438 | 3.37 | 0.415 | 4.94 | 2.94 | 3.87 | 0.899 | 2.53
GGAACGAGGGCAATGTTGATAGCATCTGTCGACG | 0.66 | 0.337 | -0.33 | 0.395 | -0.557 | 1.66 | 1.4 | 1.49 | 0.128 | 0.931
AGTCAAAGTTCACTCGGTAACGTAAGATTCAGCT | 5.02 | 5.41 | 3.18 | 3.38 | 1.27 | 4.24 | 5.6 | 5.93 | 2.54 | 4.94
GGAACGAGGGCTAGTTGATAGCAGAGTTTGATGG | -0.569 | -0.717 | -0.679 | -0.908 | -0.992 | -0.745 | 0.203 | -0.227 | -0.133 | -0.567
